Measured values reported in PubChem BioAssay (NCI).
Compounds without any hit were thinned out: in the full panel of roughly 79,000, 15% have a hit. Activity calls are given as the source filed them. No stated cut-off is given here; in the data, active means growth inhibition above about 70%; inactive means the rest.

Columns and labels:
[1] = NCI Yeast Anticancer Drug Screen. Data for the rad50 strain (AID 155);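 further: 0% = growth of vehicle-only cultures of the same strain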; details: S. cerevisiae rad50 strain growth inhibition, active compounds read high
In short: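 Readout: growth inhibition relative to vehicle-treated cultures. Compound exposure was carried out in a genetically defined yeast strain deficient in DNA damage repair.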

[2] = NCI Yeast Anticancer Drug Screen. Data for the mec2-1 strain (AID 157); details: S. cerevisiae mec2-1 strain, active compounds read high
In short: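 Using mec2-1 yeast: add compound, measure growth, express inhibition versus vehicle-treated cultures.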

[3] = NCI Yeast Anticancer Drug Screen. Data for the sgs1 mgt1 strain (AID 161);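 further: 0% = growth of cultures given vehicle only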; details: S. cerevisiae sgs1 mgt1 strain, active compounds read high
In short: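 Growth of a repair-deficient yeast mutant was monitored after compound treatment and expressed as inhibition relative to vehicle-treated cultures.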

[4] = NCI Yeast Anticancer Drug Screen. Data for the cln2 rad14 strain (AID 165);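 further: 0% = growth equal to vehicle treated cultures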; details: S. cerevisiae cln2 rad14 strain, active compounds read high
In short: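 Yeast strain cln2 rad14, bearing defects in cell cycle control and DNA repair, serves as the test system; values reflect growth inhibition compared with vehicle.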

[5] = NCI Yeast Anticancer Drug Screen. Data for the bub3 strain (AID 167); details: S. cerevisiae bub3 mutant strain, active compounds read high
In short: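 Readout: yeast growth inhibition, expressed relative to vehicle-only wells. The test organism is a mutant strain from a panel with lesions in DNA repair or checkpoint genes.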

[6] = NCI Yeast Anticancer Drug Screen. Data for the mlh1 rad18 strain (AID 175); details: S. cerevisiae mlh1 rad18 strain growth inhibition, active compounds read high
In short: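 Steps: expose repair-defective yeast to compound; measure growth; express inhibition against vehicle-treated controls.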

[7] = at 5.0 µM (retest, dose inferred, filed as 0.5)
[8] = at 50.0 µM (retest, dose inferred, filed as 5.0)

Measured: growth inhibition

CCC/C=[CH]/[Hg][Cl]
active: [1]; [7] 99% | [1]; [8] 99% | [1]; at 50.0 µM 99.2% | [2]; [7] 100% | [2]; [8] 100% | [2]; at 50.0 µM 99.5% | [3]; [7] 100% | [3]; [8] 99% | [3]; at 50.0 µM 99.5% | [4]; [7] 97% | [4]; [8] 99% | [4]; at 50.0 µM 99.3% | [5]; [7] 99% | [5]; [8] 99% | [5]; at 50.0 µM 99.4% | [6]; [7] 100% | [6]; [8] 99% | [6]; at 50.0 µM 99.4%

O=C(c1ccccc1)c1c(CC(O)c2ccccn2)n(C(=O)c2ccccc2)c2ccccc12 (stereo not given)
inactive: [1]; [7] 6% | [2]; [7] -8% | [2]; at 50.0 µM 46.7% | [3]; [7] 5% | [4]; [7] 12% | [4]; at 50.0 µM 65.7% | [5]; [7] -10% | [6]; [7] 2%
active: [1]; [8] 88% | [1]; at 50.0 µM 77.5% | [2]; [8] 75% | [3]; [8] 86% | [3]; at 50.0 µM 82.5% | [4]; [8] 88% | [5]; [8] 93% | [5]; at 50.0 µM 74.2% | [6]; [8] 86% | [6]; at 50.0 µM 84%

O=C(O)c1ccccc1[Se][Se]c1ccccc1C(=O)O
active: [1]; [8] 73% | [5]; [8] 70% | [6]; [8] 74% | [6]; at 50.0 µM 74.5%
inactive: [1]; [7] 50% | [1]; at 50.0 µM 21.1% | [2]; [7] 26% | [2]; [8] 56% | [2]; at 50.0 µM 10.8% | [3]; [7] 53% | [3]; [8] 67% | [3]; at 50.0 µM 15.9% | [4]; [7] 31% | [4]; [8] 46% | [4]; at 50.0 µM 8.05% | [5]; [7] 49% | [5]; at 50.0 µM 34.1% | [6]; [7] 56%

O=C(c1ccccc1)c1c(CC(O)c2ccncc2)n(C(=O)c2ccccc2)c2ccccc12 (stereo not given)
active: [1]; [8] 95% | [1]; at 50.0 µM 94% | [2]; [8] 96% | [2]; at 50.0 µM 92.5% | [3]; [8] 97% | [3]; at 50.0 µM 92.2% | [4]; [8] 96% | [4]; at 50.0 µM 82.7% | [5]; [8] 98% | [5]; at 50.0 µM 92.2% | [6]; [8] 95% | [6]; at 50.0 µM 93.8%
inactive: [1]; [7] 18% | [2]; [7] -2% | [3]; [7] 8% | [4]; [7] 18% | [5]; [7] -3% | [6]; [7] 19%

C=C1C(C)C2C(Cc3ccccc3)NC(=O)C23C(OC(C)=O)C=CC(C)(O)C(=O)C(C)C/C=C/C3C1O (stereo not given)
inactive: [2]; [7] 57% | [3]; [7] 58%
active: [1]; [7] 72% | [1]; [8] 96% | [1]; at 50.0 µM 88.8% | [2]; [8] 96% | [2]; at 50.0 µM 90.1% | [3]; [8] 97% | [3]; at 50.0 µM 89.2% | [4]; [7] 80% | [4]; [8] 96% | [4]; at 50.0 µM 85.2% | [5]; [7] 71% | [5]; [8] 98% | [5]; at 50.0 µM 84% | [6]; [7] 80% | [6]; [8] 96% | [6]; at 50.0 µM 84.1%

[Cl][Sn]([c]1ccccc1)[c]1ccccc1
active: [1]; [8] 93% | [1]; at 50.0 µM 80.8% | [2]; [8] 96% | [2]; at 50.0 µM 85.8% | [3]; [8] 99% | [3]; at 50.0 µM 89% | [4]; [8] 97% | [5]; [8] 98% | [5]; at 50.0 µM 87.8% | [6]; [8] 90% | [6]; at 50.0 µM 83.5%
inactive: [1]; [7] 41% | [2]; [7] 30% | [3]; [7] 56% | [4]; [7] 34% | [4]; at 50.0 µM 54.2% | [5]; [7] 57% | [6]; [7] 30%

S=C=Nc1cccc(Cl)c1
active: [1]; [8] 84% | [1]; at 50.0 µM 85.2% | [2]; [8] 90% | [2]; at 50.0 µM 86% | [3]; [8] 90% | [3]; at 50.0 µM 88.8% | [4]; at 50.0 µM 80.3% | [5]; [8] 89% | [5]; at 50.0 µM 85.2% | [6]; [8] 89% | [6]; at 50.0 µM 79.3%
inactive: [1]; [7] -17% | [2]; [7] -7% | [3]; [7] -10% | [4]; [7] 35% | [4]; [8] 65% | [5]; [7] 7% | [6]; [7] 2%

[CH3][Sn]([CH3])([Cl])[c]1cc[c]([Sn]([CH3])([CH3])[Cl])cc1
inactive: [1]; [7] 26% | [2]; [7] -1% | [2]; [8] 50% | [3]; [7] 6% | [4]; [7] 11% | [4]; [8] 63% | [5]; [7] 10% | [6]; [7] 20%
active: [1]; [8] 84% | [1]; at 50.0 µM 78% | [2]; at 50.0 µM 72.5% | [3]; [8] 80% | [3]; at 50.0 µM 85.5% | [4]; at 50.0 µM 77% | [5]; [8] 80% | [5]; at 50.0 µM 81.3% | [6]; [8] 87% | [6]; at 50.0 µM 80.2%

CCN(CC)P1(=O)OC(c2ccccc2)=CCN1c1ccc(OC)cc1 (stereo not given)
active: [1]; [8] 85% | [1]; at 50.0 µM 97.3% | [2]; [8] 82% | [2]; at 50.0 µM 95.3% | [3]; [8] 95% | [3]; at 50.0 µM 97.8% | [4]; [8] 78% | [4]; at 50.0 µM 83% | [5]; [8] 91% | [5]; at 50.0 µM 96.2% | [6]; [8] 91% | [6]; at 50.0 µM 96.3%
inactive: [1]; [7] 0% | [2]; [7] -1% | [3]; [7] -24% | [4]; [7] -7% | [5]; [7] 10% | [6]; [7] 2%

CC(=O)C(CN(C(C)C)C(C)C)C(c1ccccc1)c1c(O)c2ccccc2oc1=O (stereo not given)
active: [1]; at 50.0 µM 72% | [5]; at 50.0 µM 70.3% | [6]; at 50.0 µM 70.1%
inactive: [1]; [7] 17% | [1]; [8] 17% | [2]; [7] 11% | [2]; [8] 11% | [2]; at 50.0 µM 47.4% | [3]; [7] 8% | [3]; [8] 8% | [3]; at 50.0 µM 58.7% | [4]; [7] -3% | [4]; [8] -3% | [4]; at 50.0 µM 58% | [5]; [7] 13% | [5]; [8] 13% | [6]; [7] 12% | [6]; [8] 12%
